Experimental data published in PubChem BioAssay (Tox21).
Where “and” joins values, the source holds several entries; their conditions need not be identical. Equal entries are not always repeated. Results filed as inconclusive are left out. Some compounds were tested as several samples or in several runs, with calls that do not always agree. Calls of active or inactive are those of the source. Unless noted, calls come from the whole dose curve; as a rule, active = well fitted curve in the direction sought with a large enough effect in the repeat runs; inconclusive = weak or mixed curves; inactive = no such curve, though single readings can be large; an effect the other way counts as inactive or inconclusive.

How the values were obtained:
[1] = qHTS assay to identify small molecule agonists of H2AX (AID 1224845; active = well fitted activation curve with a large enough effect in the signal ratio in the repeat runs, not every such curve was filed as active; the % refers to the signal ratio; note: potency is the fitted concentration of half-maximal effect)
Procedure, shortened: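 Wild-type CHO-K1 cells, plated overnight, exposed 3hr at 37C to 15 concentrations (0.76% DMSO final). Lysed, then HTRF anti-pH2AX (S139) cryptate and anti-H2AX-d2 antibodies, 24 hr room temperature; 665/620 nm emission read.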

[2] = qHTS assay to identify small molecule agonists of H2AX - cell viability counter screen (AID 1224847; calls by dose curve; note: nearly all actives have a fitted effect of over 30% in size; note: potency is the fitted concentration of half-maximal effect)
Procedure, shortened: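 Compounds tested at 15 concentrations were incubated 3 hr at 37C with wild-type CHO-K1 cells; cellular ATP-based luminescence (CellTiter-Glo) indicated viability.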

[3] = qHTS RealTime-Glo MT Cell Viability Assay in HepG2 cells - 24 hour (AID 1224867); note: nearly all actives have a fitted effect of over 50% in size; note: potency is the fitted concentration of half-maximal effect
Procedure, shortened: (§1)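 HepG2 cells (600/well) were dispensed with RealTime-Glo reagents, incubated 5 h at 37 °C, then treated with compounds in DMSO for up to 40 h. Nonlytic NanoLuc luminescence reflecting viable cells was read at each stated time point.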

[4] = qHTS RealTime-Glo MT Cell Viability Assay in HEK293 cells - 32 hour (AID 1224868); note: nearly all actives have a fitted effect of over 50% in size; note: potency is the fitted concentration of half-maximal effect
Procedure, shortened: (§2)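 HEK293 cells seeded with NanoLuc/prosubstrate reagent, rested 5 h at 37 C, then dosed and kept at 37 C up to 40 h. Nonlytic real-time luminescence from viable cells read at 0, 8, 16, 24, 32 and 40 h.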

[5] = A CellTox Green Cytotoxicity Assay to monitor cytotoxicity in HEK293 cells - 0 hour (AID 1224869); note: nearly all actives have a fitted effect of over 50% in size; note: potency is the fitted concentration of half-maximal effect
Procedure, shortened: (§3)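 HEK293 cells, 600/well, were preincubated 5 hours and then exposed to compounds at 37 C for up to 40 hours. A cell-impermeant cyanine dye staining dead-cell DNA was read by fluorescence at 0, 8, 16, 24, 32 and 40 h time points.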

[6] = qHTS RealTime-Glo MT Cell Viability Assay in HepG2 cells - 40 hour (AID 1224870); note: nearly all actives have a fitted effect of over 50% in size; note: potency is the fitted concentration of half-maximal effect
Procedure, shortened: (§4)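 HepG2 cells (600/well) mixed with RealTime-Glo MT reagent, settled 5 h at 37 C/5% CO2 before compound addition. Nonlytic NanoLuc luminescence from viable-cell prosubstrate reduction read repeatedly during 40 h treatment at 37 C.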

[7] = A CellTox Green Cytotoxicity Assay to monitor cytotoxicity in HEK293 cells - 40 hour (AID 1224871); note: nearly all actives have a fitted effect of over 45% in size; note: potency is the fitted concentration of half-maximal effect
Procedure, shortened: as §3

[8] = qHTS RealTime-Glo MT Cell Viability Assay in HEK293 cells - 16 hour (AID 1224872); note: nearly all actives have a fitted effect of over 50% in size; note: potency is the fitted concentration of half-maximal effect
Procedure, shortened: as §2

[9] = qHTS RealTime-Glo MT Cell Viability Assay in HEK293 cells - 40 hour (AID 1224874); settings: RealTime-Glo luminescence; max response: stronger effect = lower value; note: nearly all actives have a fitted effect of over 50% in size; note: potency is the fitted concentration of half-maximal effect
Procedure, shortened: (§5)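 600 cells/well were plated with the nonlytic NanoLuc/prosubstrate reagent, pre-incubated 5 h, then given 23 nL of compound in DMSO. Incubation at 37 C for 40 h, with luminescence from viable-cell-reduced substrate read repeatedly from 0 h.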

[10] = A CellTox Green Cytotoxicity Assay to monitor cytotoxicity in HEK293 cells - 24 hour (AID 1224875); note: nearly all actives have a fitted effect of over 45% in size; note: potency is the fitted concentration of half-maximal effect
Procedure, shortened: as §3

[11] = A CellTox Green Cytotoxicity Assay to monitor cytotoxicity in HepG2 cells - 16 hour (AID 1224876); note: nearly all actives have a fitted effect of over 45% in size; note: potency is the fitted concentration of half-maximal effect
Procedure, shortened: (§6)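 HepG2 cells, 600/well, preincubated 5 h with CellTox Green dye, then exposed to Tox21 compounds in DMSO at 37 C for up to 40 h. Dead-cell DNA fluorescence read at the indicated time point.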

[12] = qHTS RealTime-Glo MT Cell Viability Assay in HepG2 cells - 32 hour (AID 1224877); note: nearly all actives have a fitted effect of over 55% in size; note: potency is the fitted concentration of half-maximal effect
Procedure, shortened: as §1

[13] = A CellTox Green Cytotoxicity Assay to monitor cytotoxicity in HepG2 cells - 40 hour (AID 1224879); note: nearly all actives have a fitted effect of over 40% in size; note: potency is the fitted concentration of half-maximal effect
Procedure, shortened: as §6

[14] = qHTS RealTime-Glo MT Cell Viability Assay in HEK293 cells - 0 hour (AID 1224880); note: nearly all actives have a fitted effect of over 45% in size; note: potency is the fitted concentration of half-maximal effect
Procedure, shortened: as §5

[15] = A CellTox Green Cytotoxicity Assay to monitor cytotoxicity in HEK293 cells - 32 hour (AID 1224881); note: nearly all actives have a fitted effect of over 40% in size; note: potency is the fitted concentration of half-maximal effect
Procedure, shortened: as §3

[16] = qHTS RealTime-Glo MT Cell Viability Assay in HepG2 cells - 8 hour (AID 1224873); note: nearly all actives have a fitted effect of over 55% in size; note: potency is the fitted concentration of half-maximal effect
Procedure, shortened: as §4

[17] = qHTS assay to identify small molecule antagonists of the estrogen related receptor (ERR) signaling pathway from Tox21 library (AID 1224848); note: nearly all actives have a fitted effect of over 50% in size; note: potency is the fitted concentration of half-maximal effect
Procedure, shortened: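 Luminescent reporter read-out (ONE-Glo) from NTP's ERR cell line after 18 h treatment at 37 C with DMSO-dissolved Tox21 compounds; cells pre-plated 6 h beforehand at 2,000 per well.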

[18] = qHTS assay to identify small molecule agonists of the estrogen related receptor (ERR) signaling pathway from Tox21 library (AID 1224849; calls by dose curve; note: nearly all actives have a fitted effect of over 15% in size); settings: ERR reporter cell line, ONE-Glo luciferase, 18 h; at 92.4 µM (top of the series) unless noted
Procedure, shortened: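 ERR reporter cells (NTP line) pre-incubated 6 hours at 37 C, then exposed to compounds for 18 hours at 37 C. ONE-Glo luciferase luminescence was read after 30 minutes at room temperature.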

[19] = A CellTox Green Cytotoxicity Assay to monitor cytotoxicity in HepG2 cells - 24 hour (AID 1224878); note: nearly all actives have a fitted effect of over 45% in size; note: potency is the fitted concentration of half-maximal effect
Procedure, shortened: as §6
% is set by controls: 0 for no effect and ±100 for the full control effect.

CCCCCCCCCCCCCCC(Br)C(=O)O (centres undefined)
active: Potency [13] 17.4 µM
inactive: Potency [1] | Potency [2] | Potency [3] | Potency [4] | Potency [5] | Potency [6] | Potency [7] | Potency [8] | max response [9] -7.18% | Potency [10] | Potency [11] | Potency [12] | Potency [14] | Potency [15]

ClCc1ccccc1CCl
inactive: Potency [1] | Potency [2] | Potency [3] | Potency [5] | Potency [6] | Potency [16] | Potency [10] | Potency [11] | Potency [12] | Potency [14]
active: Potency [7] 49 µM

Clc1ccc(-c2ccc(Cl)c(Cl)c2Cl)c(Cl)c1Cl
inactive: Potency [1] | Potency [17] | activity change, positive = activation [18] 6.41% | Potency [3] | Potency [5] | Potency [6] | Potency [7] | Potency [8] | Potency [16] | Potency [11] | Potency [12] | Potency [19] | Potency [13] | Potency [14] | Potency [15]

CC(=[OH+])/C=C(/C)[O-].CC(=[OH+])/C=C(\C)[O-].CC(=[OH+])/C=C(\C)[O-].[Fe]
inactive: Potency [1] | Potency [2] | Potency [3] | Potency [4] | Potency [5] | Potency [6] | Potency [8] | Potency [16] | max response [9] 5.66% | Potency [11] | Potency [12] | Potency [19] | Potency [13] | Potency [15]

CCOC(=O)CC(=O)CCl
active: Potency [4] 43.6 µM | Potency [7] 54.9 µM | Potency [8] 38.9 µM
inactive: Potency [1] | Potency [2] | Potency [3] | Potency [5] | Potency [6] | Potency [16] | Potency [11] | Potency [12] | Potency [19] | Potency [13] | Potency [14]

CCOC(=O)C1(c2ccccc2)CCN(CCC(C#N)(c2ccccc2)c2ccccc2)CC1
inactive: Potency [1] | Potency [2] | Potency [3] | Potency [4] | Potency [5] | Potency [6] | Potency [8] | Potency [10] | Potency [11] | Potency [12] | Potency [13] | Potency [14] | Potency [15]

O=c1ssc(Cl)c1Cl
inactive: Potency [1] | activity change, positive = activation [18] -17.9% | Potency [5]
active: Potency [2] 89.8 µM | Potency [3] 21.9 µM | Potency [4] 15.5 µM | Potency [6] 21.9 µM | Potency [7] 21.9 µM | Potency [8] 17.4 µM | Potency [16] 21.9 µM | Potency [9] 13.8 µM | Potency [10] 38.9 µM | Potency [11] 19.5 µM | Potency [19] 19.5 µM | Potency [13] 19.5 µM | Potency [14] 24.5 µM | Potency [15] 24.5 µM

O=CC(Br)(Br)Br
inactive: Potency [5] | Potency [14]
active: Potency [1] 31.8 µM | Potency [3] 48.8 µM | Potency [4] 2.45 µM | Potency [6] 43.5 µM | Potency [9] 2.45 µM | Potency [12] 43.5 µM | Potency [19] 48.8 µM | Potency [13] 43.5 µM

Cc1cc(C)c(C2=C(OC(=O)CC(C)(C)C)C3(CCCC3)OC2=O)c(C)c1
inactive: Potency [1] | Potency [17] | activity change, positive = activation [18] -1.28% | Potency [3] | Potency [4] | Potency [5] | Potency [6] | Potency [7] | Potency [8] | Potency [16] | max response [9] -6.03% | Potency [11] | Potency [12] | Potency [19] | Potency [13] | Potency [14] | Potency [15]

CC(=O)[O-].CC(=O)[O-].O.O.[Cd+2]
active: Potency [1] 62.7 µM | Potency [9] 15.3 µM | Potency [19] 48.3 µM | Potency [13] 27.2 µM
inactive: Potency [5] | Potency [6] | Potency [16] | Potency [14]

C[C@H]1CC[C@@H]2[C@@H](C)[C@H]3[C@H](C[C@H]4[C@@H]5CC=C6CC(O[C@@H]7O[C@H](CO)[C@H](O)[C@H](O[C@@H]8O[C@H](CO)[C@@H](O)[C@H](O)[C@H]8O)[C@H]7O[C@H]7O[C@@H](C)[C@H](O)[C@@H](O)[C@H]7O)CC[C@]6(C)[C@H]5CC[C@]34C)N2C1 (some centres undefined)
active: Potency [2] 32.9 µM | Potency [3] 50.6 µM | Potency [4] 14.3 µM | Potency [6] 56.7 µM | Potency [8] 12.7 µM | Potency [16] 45.1 µM | Potency [9] 14.3 µM | Potency [10] 4.51 µM | Potency [11] 22.6 µM | Potency [12] 50.6 µM | Potency [19] 11.3 µM | Potency [13] 22.6 µM | Potency [15] 5.06 µM
inactive: Potency [1] | activity change, positive = activation [18] -50.4% | Potency [5]

CC(C)OC(=S)S
inactive: Potency [3] | Potency [4] | Potency [5] | Potency [6] | Potency [7] | Potency [16] | max response [9] 12.1% | Potency [10] | Potency [11] | Potency [12] | Potency [14] | Potency [15]
active: Potency [1] 35.7 µM

CC(C)Oc1cccc(NC(=O)c2ccccc2C(F)(F)F)c1
inactive: Potency [1] | activity change, positive = activation [18] -38.3% | Potency [3] | Potency [6] | Potency [12] | Potency [14]
active: Potency [17] 24.3 µM | Potency [4] 24.5 µM | Potency [5] 43.6 µM | Potency [10] 19.5 µM | Potency [11] 43.6 µM | Potency [19] 43.6 µM | Potency [13] 43.6 µM | Potency [15] 1.23 µM

CN(C)C(=S)S
inactive and 34.7 µM (active): Potency [11]
inactive and 9.77 µM (active): Potency [6] | Potency [12]
inactive: Potency [2] | Potency [5] | Potency [16] | Potency [14]
active: Potency [1] 29 µM and 4.47 µM | Potency [4] 11.2 µM and 1.73 µM and 11 µM | Potency [7] 9.97 µM and 1.54 µM and 6.92 µM | Potency [8] 1.94 µM and 12.3 µM | Potency [19] 22.3 µM and 5.45 µM and 15.5 µM | Potency [13] 15.8 µM and 4.86 µM and 11 µM | Potency [15] 8.88 µM and 3.07 µM and 6.92 µM
inactive and 11 µM (active): Potency [3]

CCCCCCCCCCCCCC[P+](CCCCCC)(CCCCCC)CCCCCC (tested in a mixture with another compound)
active: Potency [1] 17.9 µM | Potency [2] 5.05 µM | Potency [3] 30.9 µM | Potency [4] 4.9 µM | Potency [6] 24.6 µM | Potency [7] 13.8 µM | Potency [8] 13.8 µM | Potency [16] 49 µM | Potency [9] 3.47 µM | Potency [10] 13.8 µM | Potency [11] 38.9 µM | Potency [12] 24.6 µM | Potency [19] 24.6 µM | Potency [13] 24.6 µM | Potency [15] 13.8 µM
inactive: Potency [5] | Potency [14]
